From PubChem BioAssay (NCI)
This is part of a sample that, as a whole, favours compounds with a hit. Of some 79,000 tested, about 15% had one in any assay. Calls of active or inactive are those of the source. No stated cut-off is given here; in the data, active means growth inhibition above about 70%; inactive means the rest.

Columns and labels:
[1] = NCI Yeast Anticancer Drug Screen. Data for the mec2-1 strain (AID 157); details: S. cerevisiae mec2-1 strain, hits give high values
Procedure, shortened: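 mec2-1 yeast strain, carrying an alteration in DNA damage repair or cell cycle control, was exposed to compounds; growth inhibition was measured relative to vehicle-treated controls.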

[2] = NCI Yeast Anticancer Drug Screen. Data for the rad14 strain (AID 159);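 further: 0% = growth of vehicle-treated control cultures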; details: S. cerevisiae rad14 strain growth inhibition, hits give high values
Procedure, shortened: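 Growth inhibition vs vehicle controls; genetically altered yeast strain (DNA damage repair defect) treated with test compounds.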

[3] = NCI Yeast Anticancer Drug Screen. Data for the sgs1 mgt1 strain (AID 161);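 further: 0% = growth of cultures given vehicle only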; details: S. cerevisiae sgs1 mgt1 strain, hits give high values
Procedure, shortened: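 Compounds are added to genetically altered yeast, and growth is compared with cultures given vehicle alone to give percent inhibition.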

[4] = NCI Yeast Anticancer Drug Screen. Data for the CLN2oe strain (AID 163);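 further: 0% = growth of vehicle-only control cultures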; details: S. cerevisiae CLN2oe strain, hits give high values
Procedure, shortened: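 Yeast cells carrying a defined cell-cycle control alteration were exposed to test compounds. Growth inhibition was scored against vehicle-treated control cultures.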

[5] = NCI Yeast Anticancer Drug Screen. Data for the cln2 rad14 strain (AID 165);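 further: 0% = growth equal to vehicle treated cultures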; details: S. cerevisiae cln2 rad14 strain, hits give high values
Procedure, shortened: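 Yeast carrying cln2 and rad14 alterations (cell cycle control and DNA damage repair) were exposed to compounds. Growth inhibition was measured against vehicle-treated controls.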

[6] = NCI Yeast Anticancer Drug Screen. Data for the bub3 strain (AID 167); details: S. cerevisiae bub3 mutant strain, hits give high values
Procedure, shortened: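 Readout: yeast growth inhibition, expressed relative to vehicle-only wells. The test organism is a mutant strain from a panel with lesions in DNA repair or checkpoint genes.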

[7] = NCI Yeast Anticancer Drug Screen. Data for the wt2 strain (AID 169);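 further: 0% = growth of vehicle-treated yeast cultures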; details: S. cerevisiae wt2 strain growth inhibition, hits give high values
Procedure, shortened: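 Yeast cells were exposed to test compounds, and growth inhibition was measured relative to vehicle-treated controls.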

[8] = NCI Yeast Anticancer Drug Screen. Data for the mlh1 strain (AID 171);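 further: 0% = growth of vehicle-treated control cultures of the same strain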; details: S. cerevisiae mlh1 strain growth inhibition, hits give high values
Procedure, shortened: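 Yeast carrying a defined genetic alteration in DNA damage repair or cell cycle control were exposed to test compounds. Growth inhibition was measured relative to vehicle-treated controls.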

[9] = NCI Yeast Anticancer Drug Screen. Data for the sgs1 strain (AID 173);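 further: 0% = growth of vehicle-only control cultures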; details: S. cerevisiae sgs1 mutant, hits give high values
Procedure, shortened: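 Yeast mutant strains carrying defined defects in DNA damage repair or cell cycle control were exposed to test compounds. Growth inhibition was scored against vehicle-treated controls.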

[10] = NCI Yeast Anticancer Drug Screen. Data for the mlh1 rad18 strain (AID 175); details: S. cerevisiae mlh1 rad18 strain growth inhibition, hits give high values
Procedure, shortened: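 Growth inhibition of the yeast strain was measured after compound exposure and expressed relative to vehicle-treated controls. The strain carries defined defects in DNA damage repair.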

[11] = NCI Yeast Anticancer Drug Screen. Data for the rad18 strain (AID 177); details: S. cerevisiae rad18 mutant growth inhibition, hits give high values
Procedure, shortened: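 Yeast carrying a defined DNA damage repair alteration were exposed to compounds. Growth inhibition was expressed relative to vehicle-treated controls.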

[12] = NCI Yeast Anticancer Drug Screen. Data for the wt1 strain (AID 149);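 further: 0% = growth of vehicle-treated wt1 cultures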; details: S. cerevisiae wt1 strain (SPY 50644) growth inhibition, hits give high values
Procedure, shortened: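 Growth inhibition read against vehicle controls after compound exposure of the wt1 yeast strain.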

[13] = NCI Yeast Anticancer Drug Screen. Data for the rad50EPP+ strain (AID 151);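 further: 0% = growth of vehicle-treated control cultures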; details: S. cerevisiae rad50 mutant strain, hits give high values
Procedure, shortened: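 Yeast strain carrying rad50 alteration (rad50EPP+) exposed to compounds; growth inhibition measured relative to vehicle-treated controls.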

[14] = NCI Yeast Anticancer Drug Screen. Data for the mgt1 strain (AID 153); details: S. cerevisiae mgt1 mutant growth inhibition, hits give high values
Procedure, shortened: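 Yeast mgt1 strain (DNA repair/cell-cycle alteration panel) exposed to compounds; growth inhibition measured relative to vehicle-treated controls.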

[15] = NCI Yeast Anticancer Drug Screen. Data for the rad50 strain (AID 155);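 further: 0% = growth of vehicle-only cultures of the same strain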; details: S. cerevisiae rad50 strain growth inhibition, hits give high values
Procedure, shortened: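 Readout: growth inhibition relative to vehicle-treated cultures. Compound exposure was carried out in a genetically defined yeast strain deficient in DNA damage repair.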

[16] = at 5.0 µM (retest, dose inferred, filed as 0.5)
[17] = at 50.0 µM (retest, dose inferred, filed as 5.0)

Measured: growth inhibition

NC(N)=NC(N)=Nc1ccccc1 (tested in a mixture with another compound)
inactive: [1]; at 100.0 µM 48% | [2]; at 1.2 µM -1% | [2]; at 3.7 µM -15% | [2]; at 11.0 µM -11% | [2]; at 33.0 µM -19% | [2]; at 100.0 µM 60% | [3]; [16] 3% | [3]; [17] -6% | [3]; at 50.0 µM 66.8% | [4]; at 1.2 µM -2% | [4]; at 3.7 µM -6% | [4]; at 11.0 µM -13% | [4]; at 33.0 µM -1% | [4]; at 100.0 µM 37% | [5]; [16] 33% | [5]; [17] -77% | [5]; at 50.0 µM 23.6% | [6]; at 1.2 µM -7% | [6]; at 3.7 µM 2% | [6]; [16] 20% | [6]; at 11.0 µM 10% | [6]; at 33.0 µM 9% | [6]; [17] 6% | [6]; at 50.0 µM 49.8% | [6]; at 100.0 µM 29% | [7]; at 1.2 µM -1% | [7]; at 3.7 µM -1% | [7]; at 11.0 µM 3% | [7]; at 33.0 µM 20% | [8]; at 1.2 µM 5% | [8]; at 3.7 µM 4% | [8]; at 11.0 µM 5% | [8]; at 33.0 µM -13% | [8]; at 100.0 µM 41% | [9]; at 1.2 µM 2% | [9]; at 3.7 µM 7% | [9]; at 11.0 µM 20% | [9]; at 33.0 µM 49% | [10]; [16] -4% | [10]; [17] -9% | [10]; at 50.0 µM 47% | [11]; at 1.2 µM 3% | [11]; at 3.7 µM -3% | [11]; at 11.0 µM 3% | [11]; at 33.0 µM 6% | [11]; at 100.0 µM 61%
active: [7]; at 100.0 µM 77% | [9]; at 100.0 µM 90%

O=S(=O)(NNc1ccccc1)c1ccccc1
inactive: [12]; at 1.2 µM -1% | [12]; at 3.7 µM -1% | [12]; at 11.0 µM 4% | [12]; at 33.0 µM 11% | [12]; at 100.0 µM 45% | [13]; at 1.2 µM -1% | [13]; at 3.7 µM 1% | [13]; at 11.0 µM 14% | [14]; at 1.2 µM -3% | [14]; at 3.7 µM -1% | [14]; at 11.0 µM 8% | [14]; at 33.0 µM 14% | [15]; at 1.2 µM 4% | [15]; at 3.7 µM 18% | [15]; [16] -20% | [15]; at 11.0 µM 27% | [15]; at 33.0 µM 60% | [15]; [17] 16% | [1]; at 1.2 µM -6% | [1]; at 3.7 µM -5% | [1]; [16] -12% | [1]; at 11.0 µM -3% | [1]; at 33.0 µM 26% | [1]; [17] 15% | [1]; at 50.0 µM 19.1% | [2]; at 1.2 µM -2% | [2]; at 3.7 µM 3% | [2]; at 11.0 µM 8% | [2]; at 33.0 µM 18% | [2]; at 100.0 µM 44% | [3]; [16] 0% | [3]; [17] 9% | [3]; at 50.0 µM 36.6% | [4]; at 1.2 µM 0% | [4]; at 3.7 µM -1% | [4]; at 11.0 µM 5% | [4]; at 33.0 µM 34% | [5]; [16] -44% | [5]; [17] -3% | [5]; at 50.0 µM 16.1% | [6]; at 1.2 µM -4% | [6]; at 3.7 µM -7% | [6]; [16] -4% | [6]; at 11.0 µM 1% | [6]; at 33.0 µM 45% | [6]; [17] 23% | [6]; at 50.0 µM 11.7% | [8]; at 1.2 µM -5% | [8]; at 3.7 µM -3% | [8]; at 11.0 µM -2% | [8]; at 33.0 µM 14% | [9]; at 1.2 µM -1% | [9]; at 3.7 µM -1% | [9]; at 11.0 µM 6% | [9]; at 33.0 µM 34% | [10]; [16] -25% | [10]; [17] 51% | [10]; at 50.0 µM 54.5% | [11]; at 1.2 µM -1% | [11]; at 3.7 µM 3% | [11]; at 11.0 µM 22% | [11]; at 33.0 µM 47%
active: [13]; at 33.0 µM 71% | [13]; at 100.0 µM 94% | [14]; at 100.0 µM 82% | [15]; at 50.0 µM 73.5% | [15]; at 100.0 µM 95% | [1]; at 100.0 µM 92% | [4]; at 100.0 µM 85% | [6]; at 100.0 µM 93% | [8]; at 100.0 µM 74% | [9]; at 100.0 µM 90% | [11]; at 100.0 µM 91%

C[C@H](CCC1=NC(C)(C)CO1)C1CCC2[C@@H]3C(O)C[C@@H]4CC(O)CC[C@]4(C)C3CC[C@@]21C (some centres undefined)
active: [12]; at 100.0 µM 99% | [14]; at 33.0 µM 71% | [14]; at 100.0 µM 100% | [15]; at 33.0 µM 76% | [15]; [17] 95% | [15]; at 50.0 µM 99.4% | [15]; at 100.0 µM 99% | [1]; at 33.0 µM 84% | [1]; [17] 98% | [1]; at 50.0 µM 99.8% | [1]; at 100.0 µM 100% | [2]; at 33.0 µM 99% | [2]; at 100.0 µM 100% | [3]; [17] 98% | [3]; at 50.0 µM 99.7% | [5]; [17] 96% | [5]; at 50.0 µM 97.9% | [6]; at 33.0 µM 79% | [6]; [17] 98% | [6]; at 50.0 µM 98.5% | [6]; at 100.0 µM 99% | [7]; at 33.0 µM 95% | [7]; at 100.0 µM 100% | [8]; at 33.0 µM 87% | [8]; at 100.0 µM 100% | [9]; at 33.0 µM 90% | [9]; at 100.0 µM 100% | [10]; [17] 98% | [10]; at 50.0 µM 99.4% | [11]; at 33.0 µM 96% | [11]; at 100.0 µM 99%
inactive: [12]; at 1.2 µM -3% | [12]; at 3.7 µM -5% | [12]; at 11.0 µM -11% | [12]; at 33.0 µM 37% | [13]; at 1.2 µM -4% | [13]; at 3.7 µM -3% | [13]; at 11.0 µM -3% | [13]; at 33.0 µM -4% | [13]; at 100.0 µM 25% | [14]; at 1.2 µM -7% | [14]; at 3.7 µM -8% | [14]; at 11.0 µM -9% | [15]; at 1.2 µM -3% | [15]; at 3.7 µM -4% | [15]; [16] 1% | [15]; at 11.0 µM -8% | [1]; at 1.2 µM -5% | [1]; at 3.7 µM -3% | [1]; [16] -2% | [1]; at 11.0 µM -6% | [2]; at 1.2 µM -4% | [2]; at 3.7 µM -4% | [2]; at 11.0 µM 1% | [3]; [16] 3% | [5]; [16] 1% | [6]; at 1.2 µM -3% | [6]; at 3.7 µM -2% | [6]; [16] 0% | [6]; at 11.0 µM -10% | [7]; at 1.2 µM -4% | [7]; at 3.7 µM -7% | [7]; at 11.0 µM -12% | [8]; at 1.2 µM -3% | [8]; at 3.7 µM -6% | [8]; at 11.0 µM -6% | [9]; at 1.2 µM -3% | [9]; at 3.7 µM -4% | [9]; at 11.0 µM -6% | [10]; [16] -7% | [11]; at 1.2 µM -5% | [11]; at 3.7 µM -6% | [11]; at 11.0 µM -6%
